Experimental data taken from PubChem BioAssay (NCATS).
Results filed as inconclusive are left out. Activity calls are given as the source filed them. The call rests on the fitted dose curve; in most records, active means well fitted cell-killing curve with a large enough effect; inconclusive means small, poorly fitted or top-dose-only effect, or effect the other way; inactive means no such curve, though single readings can be large or run the other way.

Legend:
[1] = Quantitative High-Throughput drug screen in 47 multiple myeloma cell lines against the NCATS MIPE library collection: FR4_PLB cell viability assay (AID 1918924; further: nearly all actives have a fitted effect of over 35% in size)
Procedure, shortened: (§1)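 Luminescent ATP measurement with CellTiter-Glo gives viability, scaled between DMSO-only wells (100%) and media-only wells (0%). Cells, 500 per well, faced library compounds for 48 hours at 37C.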

[2] = Quantitative High-Throughput drug screen in 47 multiple myeloma cell lines against the NCATS MIPE library collection: Delta47_JCRB cell viability assay (AID 1918925; further: nearly all actives have a fitted effect of over 45% in size)
Procedure, shortened: (§2)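 Approved and investigational drugs from MIPE 4.0 were added by pin tool to 500 cells per well. After 48 hours at 37C, ATP-based CellTiter-Glo luminescence indicated remaining viability.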

[3] = Quantitative High-Throughput drug screen in 47 multiple myeloma cell lines against the NCATS MIPE library collection: AMO1_DSMZ cell viability assay (AID 1918927; further: nearly all actives have a fitted effect of over 30% in size)
Procedure, shortened: as §2

[4] = Quantitative High-Throughput drug screen in 47 multiple myeloma cell lines against the NCATS MIPE library collection: ARP1_JJKsccF8 cell viability assay (AID 1918928; further: nearly all actives have a fitted effect of over 40% in size)
Procedure, shortened: (§3)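 ATP readout (CellTiter-Glo), 48 h drug incubation, 37 °C/5% CO2, 500 cells per well; normalisation to DMSO (100%) and media-only (0%) controls.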

[5] = Quantitative High-Throughput drug screen in 47 multiple myeloma cell lines against the NCATS MIPE library collection: ARD_JJKsccE7 cell viability assay (AID 1918929)
Procedure, shortened: as §2

[6] = Quantitative High-Throughput drug screen in 47 multiple myeloma cell lines against the NCATS MIPE library collection: KMM1_JCRB cell viability assay (AID 1918960); further: nearly all actives have a fitted effect of over 30% in size;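 on viability (% of DMSO): 100% = DMSO-treated cells and 0% = medium-only wells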
Procedure, shortened: as §3

[7] = Quantitative High-Throughput drug screen in 47 multiple myeloma cell lines against the NCATS MIPE library collection: Karpas620_DSMZ cell viability assay (AID 1918959); further: nearly all actives have a fitted effect of over 30% in size
Procedure, shortened: as §1

[8] = Quantitative High-Throughput drug screen in 47 multiple myeloma cell lines against the NCATS MIPE library collection: EJM_DSMZ cell viability assay (AID 1918926; further: nearly all actives have a fitted effect of over 30% in size)
Procedure, shortened: as §2
Potency means the concentration at half of the fitted maximal effect.

C=CC[C@@H]1C=C(C)C[C@H](C)C[C@H](OC)[C@H]2O[C@@](O)(C(=O)C(=O)N3CCCC[C@H]3C(=O)O[C@H](C(C)=C[C@@H]3CC[C@H](O)[C@H](OC)C3)[C@@H](C)[C@@H](O)CC1=O)[C@@H](C)C[C@@H]2OC
active: Potency [1] 2640 nM | Potency [2] 1870 nM | Potency [3] 2640 nM | Potency [4] 2090 nM | Potency [5] 2090 nM | Potency [6] 2090 nM

CCNC(=O)c1cc2c(-c3cc(OCCN4CCCC4)c(Cl)cc3Cl)nc(N)nc2s1
active: Potency [1] 1480 nM | Potency [2] 1050 nM | Potency [3] 935 nM | Potency [4] 1660 nM | Potency [5] 526 nM | Potency [7] 1050 nM | Potency [6] 590 nM

CCCc1nc(C(C)(C)O)c(C(=O)O)n1Cc1ccc(-c2ccccc2-c2nn[nH]n2)cc1
inactive: Potency [1] | Potency [2] | Potency [3] | Potency [4] | Potency [5] | Potency [7] | Potency [6]

Nc1ncn([C@@H]2O[C@H](CO)[C@@H](O)[C@@H]2O)c(=O)n1
active: Potency [1] 4690 nM | Potency [2] 3320 nM | Potency [3] 1480 nM | Potency [4] 5260 nM | Potency [5] 2350 nM | Potency [7] 4690 nM | Potency [6] 1180 nM

O=C(C=CC#Cc1cccc(NS(=O)(=O)c2ccccc2)c1)NO
active: Potency [1] 1180 nM | Potency [2] 1180 nM | Potency [8] 5900 nM | Potency [5] 1180 nM | Potency [7] 1870 nM | Potency [6] 526 nM

CCS(=O)(=O)Nc1ccc2[nH]c(O)c(C(=Nc3ccc(CN4CCCCC4)cc3)c3ccccc3)c2c1
active: Potency [1] 18700 nM | Potency [2] 52.6 nM | Potency [3] 148 nM | Potency [4] 743 nM | Potency [5] 469 nM

Oc1cc2c(cc1O)C1c3ccc(O)c(O)c3OCC1(O)C2 (stereo unspecified)
inactive: Potency [1] | Potency [2] | Potency [3] | Potency [4] | Potency [5] | Potency [7]

CC(C)(C)[C@H](NC(=O)c1ccc(N)c(Cl)c1)C(=O)N1CCC[C@@H]1C(=O)N[C@H](C#N)CC(=O)O
inactive: viability (% of DMSO control) [1] 107% [at 3.51 µM] | viability (% of DMSO) [2] 119% [at 3.51 µM] | viability, % of control [8] 97.8% [at 3.51 µM] | viability (% of DMSO) [7] 126% [at 3.51 µM] | viability (% of DMSO) [6] 90.2% [at 3.51 µM]

COC[C@H](NC(=O)c1cnc(C)s1)C(=O)N[C@@H](COC)C(=O)N[C@@H](Cc1ccccc1)C(=O)[C@@]1(C)CO1
active: Potency [1] 46.9 nM | Potency [2] 37.2 nM | Potency [3] 26.4 nM | Potency [4] 74.3 nM | Potency [5] 52.6 nM | Potency [7] 46.9 nM | Potency [6] 33.2 nM

NS(=O)(=O)OC[C@@H]1C[C@@H](n2ccc3c(N[C@H]4CCc5ccccc54)ncnc32)C[C@H]1O
active: Potency [1] 9350 nM | Potency [2] 526 nM | Potency [3] 296 nM

O=c1[nH]c(=O)n([C@H]2C[C@@H](O)[C@@H](CO)O2)cc1F
active: Potency [1] 13200 nM | Potency [2] 18700 nM | Potency [3] 1660 nM | Potency [4] 5260 nM | Potency [5] 23500 nM | Potency [6] 1660 nM

c1cc(CN2CCCNCCNCCCNCC2)ccc1CN1CCCNCCNCCCNCC1
inactive: Potency [1] | Potency [2] | Potency [8] | Potency [5] | Potency [7] | Potency [6]

C=CC(=O)Nc1cc(NC(=O)c2ccc(C)c(NC(=O)c3ccno3)c2)cc(C(F)(F)F)c1
active: Potency [1] 26400 nM | Potency [2] 9350 nM | Potency [3] 5260 nM | Potency [4] 16600 nM | Potency [5] 5900 nM | Potency [7] 8330 nM

O=C(C[C@@H]1CC=CCCC(=O)O[C@H](c2ccccc2)CNC1=O)NCc1ccc(Cl)cc1
inactive: Potency [7]
active: Potency [1] 16600 nM | Potency [2] 10500 nM | Potency [8] 1.2 nM

O=C(O)C=Cc1ccc(Cn2ccnc2)cc1
inactive: Potency [1] | Potency [2] | Potency [8] | Potency [5] | Potency [7] | Potency [6]

COc1ccc(Nc2cc(-c3cnc(N)nc3)nc(N3CCOCC3)n2)cn1
active: Potency [1] 4180 nM | Potency [2] 1480 nM | Potency [3] 3720 nM | Potency [4] 469 nM | Potency [5] 372 nM | Potency [7] 2640 nM

O=C1NCCc2[nH]c(-c3ccncc3)cc21
active: Potency [1] 1870 nM | Potency [2] 2960 nM | Potency [3] 1660 nM | Potency [4] 5900 nM | Potency [5] 4180 nM | Potency [7] 2350 nM | Potency [6] 1050 nM

CC(=O)SCC(Cc1ccccc1)C(=O)NCC(=O)OCc1ccccc1 (stereo unspecified)
active: Potency [1] 18700 nM | Potency [2] 1050 nM | Potency [3] 3720 nM | Potency [4] 2350 nM | Potency [5] 8330 nM | Potency [7] 1660 nM | Potency [6] 3320 nM

OCC(O)C(O)C(O)CO (stereo unspecified)
inactive: Potency [1] | Potency [2] | Potency [8] | Potency [5] | Potency [7]

CC(C)(C)c1nc2c3cc[nH]c(=O)c3c3cc(F)ccc3c2[nH]1
active: Potency [1] 833 nM | Potency [2] 3320 nM | Potency [8] 2960 nM
inactive: Potency [7]
